TLR4 MyD88 comp = blocks binding of human TLR4 to MyD88. O00206+Q99836. HeLa CL3-4 TLR4/MyD88 BLA complementation, FRET ratio. inhibition, % at 8.4 µM. 200,000 tested, 0.18% active; in the data active means inhibition above about 25%;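 further: 0% = vehicle and 100% = reference inhibitor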
TLR9-MyD88 inh = TLR9-MyD88 interaction inhibition | Q9NR96+Q99836 | CHO BLA complementation TLR9-MyD88, CCF4 FRET ratio | inhibition, % at 4.98 µM | 340,000 tested, 0.21% active | AID 504734;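 active means inhibition above the mean over all tested compounds plus 3 SD, cut at about 21% in these data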;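 further: 0% = DMSO only wells and 100% = clavulanate BLA inhibitor control wells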
GC-B act = GC-B (human) receptor activation; activation, % at 10 µM; HEK293-GC-B cells, CNP EC30, cGMP TR-FRET; 0% at EC30 CNP, 100% saturating CNP; 370,000 tested, 0.11% active; P20594;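 active means activation at 10 µM reaching about 35% in either raw or pattern-adjusted values, limit read from the data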
Neddylation inh = inhibitors of human cullin neddylation | TR-FRET cullin neddylation, biochemical | 360,000 tested, 0.58% active | P61081+Q13564 | inhibition, % at 25 µM; in the data active means inhibition above about 36%
NOD2 RIPK2 PPI = blocks binding of human NOD2 to RIPK2 | O43353 | CHO BLA complementation NOD2-RIPK2, CCF4 ratio | inhibition, % at 4.98 µM | 360,000 tested, 0.38% active; in the data active means inhibition above about 21%;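 further: 0% = vehicle only and 100% = reference blocker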
NPR1 activator = GC-A (human) enzyme activation; HEK293 GC-A cells, cGMP TR-FRET, EC30 ANP; 0% at EC30 ANP, 100% saturating ANP; AID 1671463; P16066; 370,000 tested, 0.14% active; activation, % at 10 µM; in the data active means activation above about 40%
NOD2 RIPK2 conf = NOD2-RIPK2 interaction inhibition confirmed. 1,200 tested, 70% active. CHO cells, NOD2-RIPK2 BLA complementation, CCF4 FRET. shares compounds with NOD2 RIPK2 PPI. inhibition, % at 4.98 µM;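 active means mean inhibition across replicates above a set limit taken from the earlier primary screen, cut at about 21% in these data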;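 further: 0% = DMSO-only wells and the high end = clavulanate BLA-blocked wells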
BLA counter = NOD2-RIPK2 counterscreen BLA reporter activity; shares compounds with NOD2 RIPK2 PPI; CHO BLA reporter, CCF4 FRET ratio; inhibition, % at 4.98 µM; 1,200 tested, 57% active;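 active means mean inhibition above the low-control mean inhibition plus three low-control SD, cut at about 11% in these data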;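 further: 0% = DMSO only wells and 100% = clavulanate high control wells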
Starred values were filed as active, the others as inactive; . = no result shown. Compounds with a hit are over-represented: about 1.2% of the library has one in this group of screens.

SMILES	TLR4 MyD88 comp	TLR9-MyD88 inh	GC-B act	Neddylation inh	NOD2 RIPK2 PPI	NPR1 activator	NOD2 RIPK2 conf	BLA counter
Cc1ccc(C2C=C(c3ccccc3)Nc3nc(N4C(=O)CCC4=O)nn32)cc1 (configuration not stated)	23.1	.	-6.7	.	44.8*	-0.4	32.7*	34.6*
O=C(N[C@H](C(=O)N1CCC[C@H]1C(=O)NC1CCCC1)C1CCCCC1)c1nccs1	.	.	7.5	.	.	1.4	.	.
O=C(NCc1ccccc1)C(c1ccc(-c2ccccc2)cc1)n1c(=O)c(-c2cc3ccccc3[nH]2)nc2ccccc21 (configuration not stated)	.	.	1.6	.	23.1*	9.8	42.4*	66.5*
CCCc1nnc(NC(=O)c2nc(S(=O)(=O)Cc3ccc(C)cc3)ncc2Cl)s1	.	9.6	10.2	7.2	32.4*	15.5	29.9*	17.9*
O=C1OCCN1C(=O)[C@H]1[C@H](c2ccccc2)C(c2cccc(Cl)c2)=NN1c1ccccc1	.	-13.6	.	.	26.9*	.	13.6	38.5*
O=C(CCCN1C(=O)/C(=C\c2cccs2)SC1=S)Nc1cccc(C(=O)O)c1	2.4	3.1	-0.6	-46.5	23.6*	0.3	4.9	-4.1
CCC(=O)Oc1ccc2c(c1)O/C(=C\c1ccco1)C2=O	.	.	2.1	17.1	44.4*	2.7	56.0*	60.8*
CCCCN(CCCC)C(=O)CSc1nnc(-c2cc(OC)c(OC)c(OC)c2)o1	5.4	-9.3	-1.7	-4.2	1.8	-7.5	.	.
CCNC(=O)c1ccc(=O)n(Cc2ccc(Cl)cc2Cl)c1	.	0.3	0.8	-0.2	2.4	2.5	.	.
Cc1ccnc(NC(=S)N2CCC(Nc3cccc(C(F)(F)F)c3)CC2)c1	.	.	-10.2	.	.	1.6	.	.
Cc1cccc(S(=O)(=O)N(C)C[C@H]2OCc3cn(nn3)CCCC(=O)N([C@@H](C)CO)C[C@@H]2C)c1	.	-1.1	-6.4	-8.3	1.4	3.9	.	.
C[C@@H](C(=O)N=c1sc2ccccc2n1C)N1C(=O)C2CC=CCC2C1=O (some centres not stated)	.	-4.2	3.7	-0.6	-5.3	-5.5	.	.
CC(C)(C)NC(=O)C(C1CC1)n1c(=O)c(-c2cc3ccccc3[nH]2)nc2ccccc21 (configuration not stated)	.	.	-12.2	.	41.8*	-2.2	39.3*	61.5*
Cc1cccc(NC(=O)CSc2nnc(CNC(=O)c3ccco3)o2)c1	.	3.6	1.6	0.1	2.6	0.1	.	.
CC(NCc1ccc(OCc2ccc(Cl)cc2)cc1)C(O)c1ccccc1 (configuration not stated)	4.8	-2.0	-5.7	1.3	23.0*	-1.6	19.8	8.6
COc1ccc2oc(=O)c(C(=O)NCc3ccc4c(c3)OCO4)cc2c1	-86.0	5.4	-1.2	24.7	0.3	1.6	.	.
CCN(CC)c1ccc(C=C(c2nnnn2-c2ccc(C)cc2)c2nnnn2-c2ccc(C)cc2)cc1	18.5	18.8	2.5	27.1	22.0*	4.6	27.9*	34.1*
C[C@@H]1CN([C@@H](C)CO)C(=O)CCCn2nncc2CO[C@H]1CN(C)Cc1ccc(Oc2ccccc2)cc1	.	-7.7	0.8	0.9	-1.2	0.9	.	.
CN1C=CC(=O)[C@@H](OC(=O)Nc2ccc(Br)cc2)[C@H]1c1ccccc1Br	.	-4.5	-4.3	6.3	22.8*	-10.2	-2.4	-5.6
CC[C@@H](C)[C@H](NC(=O)OC(C)(C)C)c1nnc(S(=O)(=O)Cc2cc(C)ccc2C)o1	10.6	-2.0	-8.4	9.1	59.2*	-1.3	52.5*	-4.2
C[C@H](CO)N1C[C@H](C)[C@@H](CN(C)CC2CCCCC2)Oc2ccc(NC(=O)CCN3CCOCC3)cc2C1=O	.	6.5	6.8	-2.5	-10.9	3.8	.	.
COC(=O)C(C(=O)OC)[C@H]1C=C[C@@H](C(=O)NS(=O)(=O)c2ccc(C)cc2)N(C(C)=O)C1	.	.	6.5	.	.	1.0	.	.
COc1ccc(CCC(=O)OCC(=O)N(C)c2c(N)n(Cc3ccccc3)c(=O)[nH]c2=O)cc1	.	-18.4	-2.4	11.6	-11.7	0.5	.	.
COc1ccc(-n2sc3ccc(F)cc3c2=O)cc1	.	15.9	5.3	-25.4	39.8*	8.0	40.1*	2.3
Fc1cccc(Cl)c1CN1CCN(c2nc3ccccc3s2)CC1	.	1.7	-0.5	4.2	-4.1	-1.1	.	.
